This is an account of results in PubChem BioAssay (NCATS).

The structures appear in SMILES notation. “And” between values parts separate entries of the source, which are not always exact repeats. Identical values can stand only once. Records with an inconclusive call do not appear. The source made the active and inactive calls. Unless noted, calls follow the shape of the dose curve; as a rule, active = well fitted curve in the direction sought with a large enough effect; inconclusive = small, poorly fitted or top-dose-only effect, or another doubt; inactive = no such curve, though single readings can be large; an effect the other way counts as inactive or inconclusive.

The target of experiment [1] is Alpha-galactosidase A (Homo sapiens) (UniProt P06280). As to the kind of experiment: Counterscreen for Glucocerebrosidase Inhibitors: qHTS Assay for Human alpha-Galactosidase at pH 4.5 (AID 992). Also: 0% is about no effect. The essentials:
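Enzyme at 2 nM final was combined with compound (0.7 nM to 77 uM) and 80 uM 4-methylumbelliferyl alpha-D-galactopyranoside in 50 mM citric acid, 0.005% Tween-20, pH 4.5. After 20 min at room temperature, fluorescence was read (Ex 365/Em 440 nm); AC50 came from Hill fits.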
(A counterscreen serves to expose hits that act by an unwanted route or on another target.)

Experiment [2] has as its target alpha-glucosidase (Oryza sativa, rice) (UniProt Q653V4). As to the kind of experiment: Counterscreen for Glucocerebrosidase Inhibitors: qHTS Assay for Rice alpha-Glucosidase at pH 5.0 (AID 997).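 Also: 0% = full activity with enzyme and -100% = basal without enzyme.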 The essentials:
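Rice alpha-glucosidase (4 nM final) with 400 uM 4-methylumbelliferyl-alpha-D-glucopyranoside in citrate buffer pH 5.0, 20 min at room temperature, stopped at pH 10; fluorescence 365/440 nm, compounds 0.7 nM–77 uM, AC50 from Hill fits.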

A short description of experiment [3]: Validation of Assay for Modulators of Lamin A Splicing (AID 1459; active = well fitted curve in the direction sought with a large enough effect in the signal ratio; the % refers to the signal ratio;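 also: cells exposed to compound for two days before reading; 0% is about no effect; ratio rise marks activators and ratio drop marks inhibitors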). The essentials:
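Splicing correction is reported by an EGFP-containing lamin A minigene in stably transfected S3 HeLa cells, while DsRed2 controls for viability and nonspecific signal. Cells are exposed to compounds for 48 hrs before the GFP over RFP ratio is taken.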

The target of experiment [4] is DNA repair nuclease/redox regulator APEX1 (Homo sapiens) (UniProt P27695). As to the kind of experiment: qHTS Validation Assay for Inhibitors of the Human Apurinic/apyrimidinic Endonuclease 1 (APE1) (AID 1705;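 also: TAMRA fluorescence gain over two minutes as APE1 cuts a quenched THF abasic duplex; % is scaled to controls: 0 for no effect and ±100 for the full control effect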). Put shortly: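 Endonuclease activity of human APE1 is followed as dequenching when the enzyme incises a tetrahydrofuran abasic site in a short duplex labelled 5'-TAMRA/3'-BHQ-2 (50 nM final), after 15 min enzyme–compound preincubation at room temperature.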
Background: Quantitative high-throughput screening tests each substance at several concentrations.

A short description of experiment [5]: Counterscreen for APE1 Inhibitors: Fluorescent Dye Displacement Validation Assay (AID 1707).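 Also: plate controls were ThO with dsDNA and no compound for no effect and ThO without dsDNA for full effect.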 The essentials:
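Thiazole Orange displacement from dsDNA: 250 nM ThO with 50 nM TAMRA-labelled abasic-site (tetrahydrofuran) duplex in 50 mM Tris-HCl pH7.5, 50mM NaCl, 2 mM MgCl2, 0.01% Tween-20. Loss of endpoint fluorescence (ex 480 nm, em 540 nm) flags DNA binders.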

Experiment [6] deals with Endonuclease 4 (Escherichia coli (strain K12)) (UniProt P0A6C1). As to the kind of experiment: Counterscreen for APE1 Inhibitors: qHTS Validation Assay for Inhibitors of Endonuclease IV (AID 1708). Also: % is scaled to controls: 0 for no effect and ±100 for the full control effect. Put shortly:
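E. coli EndoIV at 2 nM final, preincubated 15 min at room temperature with compound, then 50 nM TAMRA/BHQ-2 THF abasic-site duplex added. Buffer: 50 mM Tris-HCl pH 7.5, 50 mM NaCl, 2 mM MgCl2, 1 mM DTT, 0.01% Tween-20. Kinetic fluorescence increase, third minus first read.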

Experiment [7] can be described thus: qHTS for differential inhibitors of proliferation of Plasmodium falciparum line 7G8 (AID 1815).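 Also: parasite growth measured after three days of incubation.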 Also: potency is read from the fitted curve at half-maximal effect.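 As to activity change, negative = inhibition: plate controls were vehicle wells for no effect and reference inhibitor wells for full effect.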
Experiment [8] can be described thus: qHTS for differential inhibitors of proliferation of Plasmodium falciparum line GB4 (AID 1816).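 Also: parasite growth measured after 72 h incubation.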 Also: potency is read from the fitted curve at half-maximal effect.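 As to activity change, negative = inhibition: 0% = vehicle DMSO and -100% = reference inhibitor.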 The conditions noted are these: Potency: Plasmodium falciparum GB4 proliferation inhibition.
Experiment [9] can be described thus: qHTS for differential inhibitors of proliferation of Plasmodium falciparum line 3D7 (AID 1876). Also: potency is read from the fitted curve at half-maximal effect.
Experiment [10] in a line: qHTS Assay for Lipid Storage Modulators (AID 1519; calls by dose curve; as to activity change, negative = inhibition: % is scaled to controls: 0 for no effect and ±100 for the full control effect). The settings on record: Drosophila S3 cells, BODIPY lipid droplet/cell ratio, laser cytometry, cells loaded with oleic acid. The essentials:
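Cells seeded at 5,000 per well were treated with compounds over a concentration series and loaded with oleic acid (400 uM, as added). Lipid droplet fluorescence (488 nm excitation, 500-530 nm channel) was read by laser-scanning cytometry and normalized to 20 uM Triacsin C.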

[11] abbreviates: measured here: cell count channel max response.
Setting [12] is: measured here: lipid channel max response.

Sequence of DNA repair nuclease/redox regulator APEX1 (Homo sapiens) (P27695 whole entry, looked up): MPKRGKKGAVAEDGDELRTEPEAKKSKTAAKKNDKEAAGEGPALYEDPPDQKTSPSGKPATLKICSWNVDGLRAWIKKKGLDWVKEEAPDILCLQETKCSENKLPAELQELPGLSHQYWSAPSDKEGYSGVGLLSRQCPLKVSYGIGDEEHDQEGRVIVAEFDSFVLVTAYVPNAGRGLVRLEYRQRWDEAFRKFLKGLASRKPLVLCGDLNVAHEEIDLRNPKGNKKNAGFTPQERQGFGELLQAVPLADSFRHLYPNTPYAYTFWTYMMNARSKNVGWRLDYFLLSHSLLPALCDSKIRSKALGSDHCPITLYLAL
Sequence of Alpha-galactosidase A (Homo sapiens) (P06280 whole entry, looked up): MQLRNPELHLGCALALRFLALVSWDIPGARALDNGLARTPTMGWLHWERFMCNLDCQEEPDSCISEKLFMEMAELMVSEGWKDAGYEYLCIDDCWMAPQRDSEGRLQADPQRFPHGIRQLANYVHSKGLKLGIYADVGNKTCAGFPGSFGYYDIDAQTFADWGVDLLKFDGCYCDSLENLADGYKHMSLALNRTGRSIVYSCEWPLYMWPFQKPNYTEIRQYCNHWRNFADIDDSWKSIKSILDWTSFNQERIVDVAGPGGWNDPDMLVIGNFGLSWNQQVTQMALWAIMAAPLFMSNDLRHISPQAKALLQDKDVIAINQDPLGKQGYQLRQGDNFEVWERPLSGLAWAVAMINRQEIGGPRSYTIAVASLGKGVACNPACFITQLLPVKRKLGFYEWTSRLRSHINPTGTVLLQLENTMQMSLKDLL

Turning to `CCc1c(C)[nH]c2c1C(=O)C(CN1CCOCC1)CC2` (stereo not given), the compound was classed as inactive in [1], in experiment [2], in experiment [3] and in experiment [5]. The Potency entry in [4], in experiment [6], in experiment [7], in experiment [8] and in experiment [9] was “inactive” throughout.
For `CC(=O)OC(C)C[N+](C)(C)C` (stereo not given), the outcome in [3] and in experiment [5] was inactive. For the same compound, the activity change, negative = inhibition in experiment [10] (at 57.5 µM (top of the series)) was 7.3% (inactive). Further, the values for the max response in experiment [10] (setting [11]) and in experiment [10] (setting [12]) were 18.4% and 29.3%, respectively. Also, the Potency result in experiment [4], in [6], in experiment [7], in experiment [8] and in experiment [9] was “inactive” each time.
Take `CC(C)NCC(O)c1cc(O)cc(O)c1` (stereo not given): the call in [3] and in experiment [5] was inactive. The activity change, negative = inhibition in experiment [10] (at 57.5 µM (top of the series)) was 10.7% (inactive) and 0.0278% (inactive). For the same compound, the max response was 8.74% and -21.1% in experiment [10] (setting [11]); 23% and -23.1% in experiment [10] (setting [12]). Also, the Potency entry in experiment [6], in experiment [7], in [8] and in experiment [9] was “inactive” in each case.
As to `CN(C(=O)CCCOc1ccc2[nH]c(=O)ccc2c1)C1CCCCC1`, the call in experiment [1], in [2], in experiment [3] and in [5] was inactive. In addition, the Potency entry in experiment [4] and in [6] was “inactive” throughout. Moreover, the Potency in experiment [7] is 7.08 µM (active).
For the compound `COc1cc(C(=O)OCCCN2CCCN(CCCOC(=O)c3cc(OC)c(OC)c(OC)c3)CC2)cc(OC)c1OC`, the compound was called inactive in experiment [1], in experiment [2], in experiment [3] and in experiment [5]. In addition, in experiment [10] (at 25.7 µM (top of the series)), the activity change, negative = inhibition was -0.679% (inactive). Also, the max response in experiment [10] (setting [11]) turned out to be 11.7%; in experiment [10] (setting [12]) it was 8.49%. Moreover, in experiment [4], the Potency entry was “inactive”. The Potency is 5.01 µM (active) in experiment [7], 6.31 µM (active) in [8] and 3.16 µM (active) in [9].
On to `CCCCCN(CCCCC)C(=O)C(CCC(=O)O)NC(=O)c1ccc(Cl)c(Cl)c1` (stereo not given), for which the compound was classed as inactive in experiment [3] and in [5]. Further, the Potency entry in experiment [4], in [6], in experiment [7], in experiment [8] and in [9] was “inactive” throughout.
For the compound `O=C(O)CCCCCCCC(=O)O`, the outcome in experiment [1], in [2], in experiment [3] and in [5] was inactive. Besides, the Potency entry in [4], in [6], in experiment [7], in experiment [8] and in experiment [9] was “inactive” throughout.
With `CNCCC(Oc1ccccc1OC)c1ccccc1` (stereo not given), the compound was called inactive in experiment [3] and in experiment [5]. Also, the Potency result in experiment [4] and in experiment [6] was “inactive” each time. In addition, the Potency in experiment [7] was 3.55 µM (active).
`CC(N=C(NC#N)Nc1ccncc1)C(C)(C)C` (stereo not given): the call in experiment [3] and in experiment [5] was inactive. Moreover, the activity change, negative = inhibition in experiment [10] (at 57.5 µM (top of the series)) was 13.9% (inactive) and 0.102% (inactive). Besides, the max response in [10] (setting [11]) was 1.72% and -23.9%; in experiment [10] (setting [12]) it was 14.8% and -22.8%. The Potency entry in [4] and in [6] was “inactive” each time.
Take `COCCc1ccc(OCC(O)CNC(C)C)cc1` (stereo not given): the call in experiment [3] and in experiment [5] was inactive. Besides, the Potency entry in experiment [4], in [6], in [7] and in [9] was “inactive” each time.
With `FC(F)(F)c1ccccc1-n1ccnc1`, the compound was classed as inactive in experiment [1], in experiment [2], in experiment [3] and in experiment [5]. In addition, in experiment [10] (at 57.5 µM (top of the series)), the activity change, negative = inhibition is 7.35% (inactive). For the same compound, the max response came out at 11% in experiment [10] (setting [11]) and 25.3% in experiment [10] (setting [12]). In addition, the Potency result in experiment [4], in experiment [6], in experiment [7], in [8] and in [9] was “inactive” in each case.
Consider `CCN(CC)CCOCCOC(=O)C1(c2ccccc2)CCCC1`, for which the outcome in experiment [1], in [2], in experiment [3] and in experiment [5] was inactive. Besides, the activity change, negative = inhibition in experiment [10] (at 25.7 µM (top of the series)) was -7.98% (inactive); in experiment [10] (at 57.5 µM (top of the series)) it was -1.81% (inactive) and 10.4% (inactive) and -0.577% (inactive). For the same compound, the Potency entry in experiment [4] is “inactive”. Besides, in [7], the Potency is 3.16 µM (active).
